This is a sample that favours compounds with a hit; in the whole collection about 3.5% have one here.
LEDGF integ inh = blockers of LEDGF/p75-dependent integrase strand transfer – biochemical, TR-FRET, high throughput, primary screen; HIV-1 integrase (with human LEDGF/p75); TR-FRET IN-LEDGF/p75 DNA integration, Eu/Cy5; inhibition, % at 3.7 µM; actives 0.64% (n = 370,000); AID 743269, 2014;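 active means inhibition above the screen-wide mean plus 3 SD, cut at about 13% in these data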;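 further: signal is the Cy5 over europium emission ratio at 671 and 618 nm; 0% = plate median of compound wells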
PG9 binder = binders of HIV-1 gp120 antibody PG9, primary screen, biochemical, TR-FRET; TR-FRET gp120-PG9 antibody binding; actives 0.43% (n = 360,000); HIV-1 gp120 / PG9 antibody interaction; inhibition, % at 6.7 µM; in the data active means inhibition above about 8.5%
rCAG RNA binder = binders of r(CAG) RNA repeats, primary screen, biochemical, fluorescence; r(CAG) RNA repeat, TO-PRO-1 dye displacement fluorescence; inhibition, % at 3 µM; actives 1.3% (n = 370,000);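 active means inhibition above the plate cutoff, the mean of all test compounds on that plate plus 3 SD, cut at about 35% in these data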;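 further: 0% = DMSO alone and 100% = 100 µM mitoxantrone as full dye displacement; higher means more dye released from RNA so lower well fluorescence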
MBD2 DNA inh = inhibitors of MBD2 binding to methylated DNA, primary screen, biochemical, TR-FRET, DNA-binding domain, human; Methyl-CpG-binding domain protein 2 (Homo sapiens), Q9UBB5; MBD2 binding to methylated oligonucleotide; actives 0.31% (n = 370,000); inhibition, % at 4.4 µM; in the data active means inhibition above about 13%
DNMT1 block = human DNMT1 methyltransferase inhibitors, primary screen, biochemical, molecular beacon, fluorescence, HinP1I cleavage, uHTS; inhibition (reported as % activation of signal), % at 10 µM; actives 0.83% (n = 360,000); DNA (cytosine-5)-methyltransferase 1 (Homo sapiens), P26358; in the data active means inhibition above about 50%
Target sequence (P26358 504-1616 limits assumed): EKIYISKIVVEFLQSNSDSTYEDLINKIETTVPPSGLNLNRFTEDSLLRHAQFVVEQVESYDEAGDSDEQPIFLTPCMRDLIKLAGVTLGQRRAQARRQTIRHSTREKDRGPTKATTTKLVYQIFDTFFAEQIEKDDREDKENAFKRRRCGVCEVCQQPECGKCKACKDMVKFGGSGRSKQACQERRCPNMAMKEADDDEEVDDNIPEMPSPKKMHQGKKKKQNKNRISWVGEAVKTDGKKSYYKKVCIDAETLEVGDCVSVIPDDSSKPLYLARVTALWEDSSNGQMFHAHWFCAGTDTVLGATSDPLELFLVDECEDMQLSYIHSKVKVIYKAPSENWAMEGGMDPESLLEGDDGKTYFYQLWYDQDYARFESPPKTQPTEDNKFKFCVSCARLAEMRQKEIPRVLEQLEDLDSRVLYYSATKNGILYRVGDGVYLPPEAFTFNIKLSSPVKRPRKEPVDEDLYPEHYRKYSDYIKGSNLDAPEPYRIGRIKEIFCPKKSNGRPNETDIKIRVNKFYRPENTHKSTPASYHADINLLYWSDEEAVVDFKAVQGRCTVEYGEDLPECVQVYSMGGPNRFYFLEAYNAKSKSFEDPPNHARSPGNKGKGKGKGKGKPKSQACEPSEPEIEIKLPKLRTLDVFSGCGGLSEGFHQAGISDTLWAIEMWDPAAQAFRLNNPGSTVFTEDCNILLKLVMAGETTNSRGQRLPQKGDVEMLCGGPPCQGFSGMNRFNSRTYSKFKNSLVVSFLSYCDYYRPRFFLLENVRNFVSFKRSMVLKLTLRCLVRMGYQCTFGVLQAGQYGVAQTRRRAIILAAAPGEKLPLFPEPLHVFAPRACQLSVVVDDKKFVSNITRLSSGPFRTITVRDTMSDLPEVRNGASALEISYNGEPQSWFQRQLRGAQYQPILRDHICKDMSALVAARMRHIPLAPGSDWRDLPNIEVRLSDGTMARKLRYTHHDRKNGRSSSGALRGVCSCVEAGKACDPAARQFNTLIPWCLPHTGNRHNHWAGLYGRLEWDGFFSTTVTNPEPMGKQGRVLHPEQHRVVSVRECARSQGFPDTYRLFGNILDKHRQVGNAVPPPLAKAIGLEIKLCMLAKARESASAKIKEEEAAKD
UHRF1 binding = UHRF1 methylated DNA binding inhibitors, primary screen, counter-screen for MBD2 inhibitor project, biochemical, TR-FRET, human UHRF1, single concentration. UHRF1 binding to methylated oligo. inhibition, % at 4.4 µM. actives 0.75% (n = 370,000); in the data active means inhibition above about 21%;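 further: UHRF1 SRA domain binding a hemimethylated CpG hairpin DNA probe; 0% = median of test compound wells and 100% = reference inhibitor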
Starred values were filed as active, the others as inactive; / = not tested or not shown.

SMILES | LEDGF integ inh | PG9 binder | rCAG RNA binder | MBD2 DNA inh | DNMT1 block | UHRF1 binding
O=C(Nc1ccc2c(c1)OCO2)O[C@@H]1CC[C@@]23CCCN2C(=O)CCC[C@H]3C1 | 1.2 | / | / | -10.4 | / | 0.6
CCOc1ccccc1OCCCC(=O)Nc1ccc(S(=O)(=O)Nc2cc(C)nc(C)n2)cc1 | -0.7 | -0.4 | 8.3 | -7.0 | -1.4 | -1.4
COc1ccc2oc(=O)c(C(=O)NCc3ccc(F)cc3)cc2c1 | -0.6 | 2.0 | -3.1 | 8.4 | -1.1 | 4.4
CCCc1nc2ccc(C(=O)OC)cn2c1Cc1ccccc1 | -3.6 | -0.3 | 6.3 | 11.5 | -7.0 | 24.6*
COc1cc(/C=C2/CC/C(=C/c3ccc(O)c(OC)c3)C2=O)ccc1O | 5.3 | -1.9 | 26.2 | -3.5 | -11.0 | -3.8
COc1ccc2nc(C)cc(SCC(NC(C)=O)C(=O)OC(C)C)c2c1 (stereo not given) | -2.4 | -0.2 | -4.7 | 2.9 | -1.6 | 2.2
CC1CC2(CCCC2)Nc2ccc(F)cc21 (stereo not given) | -0.4 | 0.0 | -3.2 | 1.6 | -0.9 | 2.2
COc1ccc2c3c([nH]c2c1)[C@]1(CCNC=O)Nc2ccccc2C1=NCC3 | -1.9 | / | / | -6.5 | / | 0.2
COc1cc(C(=O)c2ccccc2)c(OC)cc1C(=O)Nc1ccc(O)cc1 | 10.7 | -1.9 | 4.2 | 10.3 | -2.5 | 27.3*
COc1cccc(C=NNc2nnc(NN=Cc3cccc(OC)c3OC)c3ccccc23)c1OC | 0.7 | -1.8 | 5.4 | 1.6 | -8.3 | -2.1
CC(=O)Nc1ccc(NC(=S)NC(=O)/C=C/c2ccc(Cl)cc2)cc1 | 1.0 | -0.1 | -1.0 | -5.2 | -19.9 | 0.5
O=C(OC12CCCN(C1)/C(=C/c1cccc(Cl)c1)C2)c1ccco1 (stereo not given) | -0.5 | / | 4.8 | 4.1 | / | 0.1
C=CCOc1ccc(C(=O)N(Cc2ccc(N(C)C)cc2)C2CCS(=O)(=O)C2)cc1 (stereo not given) | -2.9 | -1.1 | -0.8 | 1.6 | -12.4 | 63.0*
COc1cccc(S(=O)(=O)N(C)C[C@H]2OCc3cnnn3CCCC(=O)N([C@@H](C)CO)C[C@H]2C)c1 | -0.6 | -0.4 | -0.8 | 9.7 | 1.8 | 22.0*
COCC(C)OC(=O)c1c(N)n(CC(C)C)c2nc3ccccc3nc12 (stereo not given) | 1.8 | -1.6 | 0.1 | -6.0 | 60.0* | -7.1
Cc1cccc(OCCCC(=O)Nc2ccc(S(=O)(=O)Nc3onc(C)c3C)cc2)c1 | -0.7 | 0.2 | 48.3* | 0.3 | 0.2 | 2.1
O=C(CN1C(=O)NC2(CCCc3ccccc32)C1=O)Nc1cc(F)ccc1F (stereo not given) | 1.9 | 1.9 | 1.7 | -3.5 | -6.5 | 0.4
COc1ccc(-c2cc(-c3ccccc3)nc(Cl)n2)cc1OC | 3.1 | 1.3 | 2.2 | -4.1 | -6.3 | 29.8*
COc1cccc(C(=O)NN2CC(O)=C(c3nc4ccccc4s3)C2=N)c1 | 1.8 | -1.9 | 15.8 | 4.0 | -5.4 | -3.6
Cc1ccc(-c2cc3c(N=O)c4ccccc4c-3n[nH]2)cc1 | -2.8 | 0.6 | 15.4 | 1.4 | 74.6* | -2.6
N#C/C(=C(/O)CCl)c1nnc2n1CCCCC2 | -4.0 | 0.0 | -1.5 | 1.6 | -0.1 | 3.3
CCOC(=O)C1CCCN(C2=C(NS(=O)(=O)c3ccc(Br)cc3)C(=O)c3ccccc3C2=O)C1 (stereo not given) | 22.4* | -2.6 | 9.5 | -0.8 | -5.1 | -2.0
COc1ccc(N(CC(=O)NC2CC3CCC2C3)S(=O)(=O)c2ccc(C)cc2)cc1Cl (stereo not given) | 1.9 | 0.5 | 3.4 | 5.4 | -10.1 | 21.8*
C[C@@H]1CN([C@@H](C)CO)C(=O)Cc2cc(NC(=O)Nc3ccc(C(F)(F)F)cc3)ccc2O[C@@H]1CN(C)S(=O)(=O)c1ccc(Cl)cc1 | -0.9 | -1.4 | 16.8 | -6.0 | -44.2 | 0.0
COc1cc(NC(=O)C2(C)CCCN(C(C)C)C2)cc(OC)c1OC (stereo not given) | -0.3 | -1.7 | -2.3 | 4.9 | 1.8 | -0.5
SMILES | LEDGF integ inh | PG9 binder | rCAG RNA binder | MBD2 DNA inh | DNMT1 block | UHRF1 binding
O=C(CCNC(=O)c1ccc(Br)cc1)NCCCN1CCOCC1 | -2.4 | 1.2 | 1.3 | 6.2 | -2.5 | 22.6*
O=[N+]([O-])c1ccc(-c2cnc(SC(c3ccccc3)c3ccccc3)[nH]2)cc1 | 2.4 | 0.1 | 17.3 | 3.2 | -15.8 | 45.0*
Cc1cc(C)c(NS(=O)(=O)c2ccc3c(c2)oc(=O)n3C)c(C)c1 | -0.8 | 0.5 | 5.7 | -0.9 | 5.7 | 39.4*
COc1cc(C(=O)NCc2ccc(-c3nc4ccccc4o3)cc2)cc(OC)c1OC | 7.5 | 11.4* | 0.6 | 2.1 | 13.8 | 2.7
CCNC(=S)NNC(=O)c1csc2c1CCC(C)C2 (stereo not given) | 1.2 | 0.1 | 3.0 | -3.3 | -1.5 | -1.3
CN1CCN(c2nc3c(c(=O)n(C)c(=O)n3C)n2Cc2ccccc2F)CC1 | -4.2 | 0.0 | -8.7 | 1.0 | -0.9 | 60.0*
CCc1ccc(NC(=O)CC2S/C(=N/N=C3CCCCCC3)NC2=O)cc1 (stereo not given) | 2.4 | 2.0 | 11.1 | -2.5 | -0.1 | 0.9
OC(c1ccc(F)c(F)c1)c1nc(-c2cc(F)cc(F)c2)cs1 (stereo not given) | -4.9 | 3.0 | -0.5 | -3.1 | 13.9 | -1.0
COc1cccc(C(=O)N2[C@H](COCc3ccccc3)C=CS2(=O)=O)c1 | -1.0 | -1.5 | 2.4 | -3.0 | -3.6 | 0.5
O=C(c1ccco1)N(Cc1cccc(F)c1)C1CCS(=O)(=O)C1 (stereo not given) | -4.0 | -0.9 | 0.3 | 6.5 | -0.8 | 21.2*
Cc1ccccc1Cn1cc(COC(=O)NCC(C)C)nn1 | 0.9 | / | -0.6 | 1.4 | / | -0.6
NC(=O)CSc1nc2ccccc2c(=O)n1Cc1ccccc1 | 6.2 | -3.0 | 2.9 | 0.3 | 4.8 | 1.6
Cc1ccc(C(C(=O)NC2CCCCC2)N(CCC(C)C)C(=O)CNC(=O)c2ccco2)o1 (stereo not given) | 3.5 | -0.3 | -10.6 | 7.5 | 0.4 | 20.9*
CSc1ccccc1NC(=O)CN(C)C(=O)Cc1c[nH]c2ccccc12 | 2.0 | -0.7 | 5.0 | -0.6 | -4.3 | -0.5
O=C(/C=C/c1ccc(Br)o1)OCc1nc2ccsc2c(=O)[nH]1 | / | / | / | / | 103.9* | /
COc1ccccc1Cn1c(SCC(N)=O)nc2c(oc3ccccc32)c1=O | -0.8 | 0.3 | 3.9 | 0.9 | 2.5 | 61.4*
Cc1cc(-c2ccccc2)c2ccc(NC(=O)C(C)(C)C)nc2n1 | 3.2 | -2.5 | -6.5 | -2.2 | -0.2 | -0.7
